Screening results from PubChem BioAssay.
Shown are actives, neighbours in structure and some others; about 3.4% of the full set was active somewhere.
MITF primary: MITF inhibitors, primary screen, biochemical, AlphaScreen, human; AlphaScreen MITF homodimerization, bead proximity signal; inhibition, % at 2.6 µM; 0.91% of 650,000 active; in the data active = inhibition above about 50%;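 also: 0% = vehicle wells with protein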
TEAD-YAP block: TEAD-YAP interaction inhibition, primary screen, TEAD-YAP interaction inhibitor project, luminescence, HEK-TIYL cells; TEAD-Gal4/YAP UAS-luciferase luminescence; inhibition, % at 9.12 µM; 1.4% of 640,000 active; AID 1259422, 2018; in the data active = inhibition above about 32%;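 also: 0% = median of test compound wells and 100% = reference inhibitor wells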
GPR151 ag: activators of human GPR151, primary screen, cell-based, PathHunter beta-arrestin, luminescence | PathHunter beta-arrestin GPR151 cells | activation, % at 11.2 µM | G-protein coupled receptor 151 (Homo sapiens), Q8TDV0 | 1% of 650,000 active; in the data active = activation above about 4.9%;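 also: 0% = median of compound wells and 100% = cells with positive control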
FBW7 activator: FBW7 E3 ligase activators, primary screen, biochemical, AlphaScreen, human; AlphaScreen FBW7–phospho-cyclin E peptide binding, activator screen; normalized activity (activation), % at 26.1 µM; 0.13% of 650,000 active; AID 1259310, 2017; in the data active = normalized activity above about 1.9%;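 also: purified mutant Fbw7 with reduced substrate affinity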
Target sequence (Q969H0 whole entry, looked up): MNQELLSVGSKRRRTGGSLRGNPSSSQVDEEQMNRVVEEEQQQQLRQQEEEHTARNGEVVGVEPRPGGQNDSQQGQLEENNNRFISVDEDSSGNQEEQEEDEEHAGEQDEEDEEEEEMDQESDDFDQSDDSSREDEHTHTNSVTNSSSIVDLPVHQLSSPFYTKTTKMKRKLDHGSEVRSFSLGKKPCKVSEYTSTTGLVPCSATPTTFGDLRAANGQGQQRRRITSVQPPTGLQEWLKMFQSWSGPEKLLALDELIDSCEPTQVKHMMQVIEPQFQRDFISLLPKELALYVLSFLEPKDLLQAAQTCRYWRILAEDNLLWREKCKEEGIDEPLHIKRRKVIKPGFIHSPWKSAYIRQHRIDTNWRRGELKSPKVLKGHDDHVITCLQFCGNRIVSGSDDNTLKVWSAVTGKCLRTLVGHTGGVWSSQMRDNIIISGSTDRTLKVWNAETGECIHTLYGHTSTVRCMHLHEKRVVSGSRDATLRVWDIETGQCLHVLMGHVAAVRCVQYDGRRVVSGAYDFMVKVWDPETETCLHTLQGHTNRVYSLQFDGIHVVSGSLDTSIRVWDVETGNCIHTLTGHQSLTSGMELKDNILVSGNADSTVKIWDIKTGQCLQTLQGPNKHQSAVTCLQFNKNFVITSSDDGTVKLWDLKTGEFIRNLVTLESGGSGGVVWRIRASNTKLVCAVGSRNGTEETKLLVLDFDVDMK
Starred values were filed as active, the others as inactive.

SMILES | MITF primary | TEAD-YAP block | GPR151 ag | FBW7 activator
O=c1c2sccc2nc(SCc2cccc(F)c2)n1-c1ccc(Cl)cc1 | -2 | -3 | 1 | 0
NC(=O)c1c(NC(=O)c2cccc(Br)c2)sc2c1CCCC2 | -20 | 47* | 1 | 0
O=C(N/N=C/c1ccc(O)cc1O)c1ccc2c(c1)OCCO2 | 18 | 61* | 1 | 0
OCc1ccc(-c2cnn3c(N4CCOCC4)ccnc23)cc1 | 20 | 42* | 1 | 0
Cc1cccc2cc(CN(Cc3ccco3)C(=O)C(F)(F)F)c(=O)[nH]c12 | -16 | 61* | -1 | 0
COc1cc(/C=C2/NC(=S)NC2=O)ccc1O | -1 | 54* | 0 | 0
Cc1ccccc1N=c1scc(-c2ccc3c(c2)NC(=O)CO3)n1Cc1ccco1 | 0 | 48* | 0 | 0
COc1cccc2cc(C(=O)Nc3ccc(-c4nc5ccccc5[nH]4)cc3)oc12 | 0 | 7 | -1 | 1
COc1ccc(Nc2ccnc3c(-c4cccc(O)c4)cnn23)cn1 | 13 | 25 | -2 | 0
O=C(O)CCNS(=O)(=O)c1ccc(C2CCCCC2)cc1 | 8 | 9 | 1 | 0
CCCCCOc1ccc(NC(=O)CSc2cccc3cccnc23)cc1 | 4 | 37* | -1 | -1
CN1CCN(c2ccc(-c3cccc(C=O)c3)cn2)CC1 | 9 | -30 | -5 | 0
CC(=O)NC(C(=O)NCC1Cc2cc(C)cc(-c3nc4ccccc4s3)c2O1)C(C)C (configuration not stated) | 5 | -10 | 1 | 0
Cc1ccccc1N1C(=O)CN(Cc2cccs2)C1=S | 12 | 1 | -1 | 1
CCOc1ccccc1C(=O)Nc1ccccc1C(=O)OC | -9 | 53* | 2 | 0
CCN(C(=O)/C=C/c1ccccc1[N+](=O)[O-])c1ccccc1 | -4 | -2 | 0 | 0
O=[N+]([O-])c1cc(C(F)(F)F)ccc1NCCNCCO | -7 | 12 | 0 | 0
Cc1sc(NC(=O)c2cnccn2)nc1-c1ccc2c(c1)CCN2C(=O)C1CCCCC1 | 7 | 0 | 1 | 0
Cc1c(N)cccc1-c1nc2ccccc2o1 | -3 | 57* | -3 | 0
C/C(CC(=O)Nc1ccccc1C)=N\NC(=O)C(=O)Nc1ccccc1C | -10 | -20 | 1 | 2.0*
COc1nc(NCCCN2CCCC2=O)nc(-c2ccc(C(=O)N3CCN(C)CC3)cc2)n1 | 2 | 4 | 3 | 0
Cc1ccc(OCc2nc(-c3cccnc3)no2)c(C)c1 | -4 | -22 | 0 | 0
COCCNc1ccc2ncc(-c3ccccc3Cl)n2n1 | -18 | -6 | -1 | 0
Cc1sc2ncnc(NCC3COc4ccccc4O3)c2c1C (configuration not stated) | 5 | 48* | 0 | 0
c1ccc2[nH]c(CNc3nc(Nc4ccncc4)nc4c3ncn4-c3ccsc3)nc2c1 | 5 | 85* | -3 | 0
SMILES | MITF primary | TEAD-YAP block | GPR151 ag | FBW7 activator
COc1ccc2c(c1)OCC(Cc1ccc(OC)c(OC)c1)C2=O (configuration not stated) | -1 | 48* | 1 | 1
O=C(Nc1ccc(S(=O)(=O)N2CCCCC2c2cccnc2)cc1)c1ccc([N+](=O)[O-])cc1 (configuration not stated) | 10 | 36* | 0 | 0
O=C(Cn1ccnc1)Nc1nc2ccccc2s1 | 3 | 3 | 0 | 0
C=CCN1C(=O)/C(=C\c2ccccn2)SC1=S | 27 | -5 | 0 | 0
COc1ccccc1OCCn1c(SC(C)C)nc2ccccc21 | -10 | -15 | 0 | 0
Cc1ccc(NC2SC(=O)N(c3ccccc3C)C2=O)cc1C (configuration not stated) | 3 | -18 | 1 | 0
O=C(N/N=C/c1ccc(-c2ccc([N+](=O)[O-])cc2)o1)c1cncc(Br)c1 | 13 | 7 | 0 | 0
CC(=O)C12c3ccccc3C(c3ccccc31)C1C(=O)N(c3ccc(Cl)cc3[N+](=O)[O-])C(=O)C12 (configuration not stated) | 17 | -7 | -1 | 0
C=CCn1c(SCC(=O)NC(C)(C)C)nnc1-c1ccco1 | -3 | -2 | 0 | 0
O=C(Nc1ccccc1)c1cccc(S(=O)(=O)N2CCCc3ccccc32)c1 | 6 | 3 | 3 | 0
CCC(=O)Nc1ccc2nc(SCC(=O)N3CCN(c4ccccc4)CC3)sc2c1 | 5 | 45* | 3 | 0
Cc1cc(C(F)(F)F)nc(Sc2ccc([N+](=O)[O-])cn2)n1 | 24 | 60* | -1 | 0
CCCNc1ccnc2c(-c3cccc(N(C)C)c3)cnn12 | 5 | 32* | 1 | -1
CC(=O)c1cccc(-c2nc(NCCO)c3ncn(C(C)C)c3n2)c1 | 16 | 55* | 2 | 0
CCOc1cc(/C=N/NC(=O)c2nnn(-c3nonc3N)c2-c2ccccc2)ccc1O | -6 | 4 | 0 | 0
CC(C)CN(CC(C)C)C(=O)CCNS(=O)(=O)c1cc(Br)cnc1N | 23 | -3 | -2 | 0
NC(C(=O)N1CCC(Nc2ccc3[nH]ncc3c2)CC1)c1ccc(-c2ccccc2)cc1 (configuration not stated) | 3 | 38* | -1 | 0
O=C(Nc1ccc(N2CCOCC2)cc1)c1cccc(-n2cc(Nc3ccsc3-c3ccccc3)cn2)c1 | 3 | -14 | -1 | 0
N#Cc1nc(-c2cccc(Cl)c2)oc1N1CCN(C(=O)c2ccc(Cl)cc2)CC1 | -7 | -7 | 5 | 0
COc1ccccc1NC(=O)CSc1nc2cc3c(cc2cc1C#N)OCO3 | -9 | 3 | -1 | 0
CC1=Nc2cc(C(=O)NCCN3CCOCC3)ccc2Sc2ccc(Cl)cc21 | 9 | 1 | -1 | 0
Cc1ccc(C(=O)COC(=O)c2ccccc2[N+](=O)[O-])cc1 | -11 | 90* | -6 | 1
NC(=O)c1ccccc1Nc1cc(Oc2ccccc2F)ncc1C(F)(F)F | -2 | -1 | 3 | 0
CCOc1ccc2nc(N3CCCC(C(=O)Nc4ccc(NC(C)=O)cc4)C3)sc2c1 (configuration not stated) | -8 | -36 | 0 | 0
N#CC1=C(N)Oc2cc(N)ccc2C1c1cccc([N+](=O)[O-])c1 (configuration not stated) | -2 | 40* | 1 | 0
SMILES | MITF primary | TEAD-YAP block | GPR151 ag | FBW7 activator
CC(=O)NCC(=O)OCC(=O)Nc1ccccc1[N+](=O)[O-] | -6 | 7 | 0 | 0
O=C(COc1ccccc1)Nc1ccc(S(=O)(=O)N2CCc3ccccc32)cc1 | 2 | -7 | 3 | 0
Oc1ccc(Br)c(C(Nc2ccccn2)c2ccc3cccnc3c2O)c1 (configuration not stated) | 12 | 85* | 0 | 0
O=C(Cn1nnc(-c2ccccc2)n1)N/N=C/c1c[nH]c2ccccc12 | 11 | -2 | 0 | 0
Cc1ccc2nc(-c3ccc(N)cc3)oc2c1 | 4 | 66* | -6 | 0
COc1ccc2sc(N(Cc3cccnc3)C(=O)c3cccc(C)c3)nc2c1 | -9 | 40* | 2 | 0
